Seven molecules from PubChem BioAssay (EPA / NIEHS) can be followed below.

Read-out in test [1]: solute carrier (SLCO1B1), SLCO1B1 (gene 10599)
The experiment in a line: LTEA_HepaRG_SLCO1B1: Life Technologies and Expression Analysis (LTEA) Assay for solute carrier (SLCO1B1) using HepaRG (AID 2283530). The settings on record: mRNA level, 48 h; actives raise or lower the signal. Summed up:
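Differentiated human HepaRG cells, plated 48 h, switched to serum-free induction medium and exposed in duplicate for 48 h to 8 half-log concentrations (top 100 uM) in 0.5% DMSO. SLCO1B1 mRNA by TaqMan qRT-PCR, normalized to ACTB/GAPDH/POLR2A.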

Read-out in test [2]: sulfotransferase 2A1 (SULT2A1), SULT2A1 (gene 6822)
The experiment in a line: LTEA_HepaRG_SULT2A1: Life Technologies and Expression Analysis (LTEA) Assay for sulfotransferase 2A1 (SULT2A1) using HepaRG (AID 2283531). The settings on record: mRNA level, 48 h; actives raise or lower the signal. Summed up: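 Differentiated human HepaRG cells in serum-free induction medium were exposed for 48 h to eight half-log concentrations (top 100 uM, 0.5% DMSO). SULT2A1 mRNA was measured by qRT-PCR, normalized to ACTB, GAPDH and POLR2A, and fitted bidirectionally against DMSO.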

Read-out in test [3]: Transforming Growth Factor (TGFA), TGFA (gene 7039)
The experiment in a line: LTEA_HepaRG_TGFA: Life Technologies and Expression Analysis (LTEA) Assay for Transforming Growth Factor (TGFA) using HepaRG (AID 2283532). The settings on record: mRNA level, 48 h; actives raise or lower the signal. Summed up:
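Differentiated HepaRG cells exposed 48 hours in serum-free induction medium, 0.5% DMSO vehicle, 8-point half-log series from 100 uM, in duplicate. TGFA mRNA by TaqMan qRT-PCR, normalised to ACTB, GAPDH, POLR2A; bidirectional fit versus DMSO.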

Read-out in test [4]: Transforming Growth Factor (TGFB1), TGFB1 (gene 7040)
As to the kind of experiment: LTEA_HepaRG_TGFB1: Life Technologies and Expression Analysis (LTEA) Assay for Transforming Growth Factor (TGFB1) Transporter using HepaRG (AID 2283533). The settings on record: mRNA level, 48 h; actives raise or lower the signal. Summed up: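 Differentiated human HepaRG cells in serum-free induction medium were exposed in duplicate for 48 h to eight concentrations (top 100 uM, half-log steps, 0.5% DMSO). TGFB1 mRNA was quantified by qRT-PCR, normalized to ACTB, GAPDH, POLR2A, and fitted bidirectionally against DMSO.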

Read-out in a further test: TIMP1, TIMP1 (gene 7076)
The experiment in a line: LTEA_HepaRG_TIMP1: Life Technologies and Expression Analysis (LTEA) Assay for TIMP1 using HepaRG (AID 2283534).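 Note: TaqMan qRT-PCR signal normalized to ACTB GAPDH and POLR2A housekeeping genes.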 The settings on record: mRNA level, 48 h; actives raise or lower the signal. An outline of the steps:
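Differentiated human HepaRG cells in serum-free induction medium were exposed 48 h to chemicals (8 half-log concentrations, top 100 uM, 0.5% DMSO). TIMP1 mRNA was quantified by TaqMan qRT-PCR, normalized to ACTB/GAPDH/POLR2A; bidirectional fit versus DMSO.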

Read-out in test [5]: Tumor necrosis factor receptor 1 (TNFRSF1A), TNFRSF1A (gene 7132)
The experiment in a line: LTEA_HepaRG_TNFRSF1A: Life Technologies and Expression Analysis (LTEA) Assay for Tumor necrosis factor receptor 1 (TNFRSF1A) using HepaRG (AID 2283535). The settings on record: mRNA level, 48 h; actives raise or lower the signal. Summed up:
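Differentiated human HepaRG cells were exposed in duplicate for 48 h in serum-free induction medium to eight concentrations (top 100 uM, half-log steps, 0.5% DMSO). TNFRSF1A mRNA was quantified by qRT-PCR, normalized to ACTB, GAPDH and POLR2A, then fitted bidirectionally against DMSO.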

Read-out in test [6]: Thyroid Hormone Responsive (THRSP), THRSP (gene 7069)
The experiment in a line: LTEA_HepaRG_THRSP: Life Technologies and Expression Analysis (LTEA) Assay for Thyroid Hormone Responsive (THRSP) using HepaRG (AID 2283536). The settings on record: mRNA level, 48 h; actives raise or lower the signal. An outline of the steps:
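Differentiated HepaRG cells treated 48 h in serum-free induction medium with 8 half-log concentrations up to 100 uM (0.5% DMSO), duplicates. THRSP mRNA by TaqMan qRT-PCR normalised to ACTB, GAPDH, POLR2A; bidirectional fit versus DMSO.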

Read-out in test [7]: UDP glucuronosyltransferase (UGT1A1), UGT1A1 (gene 54658)
The experiment in a line: LTEA_HepaRG_UGT1A1: Life Technologies and Expression Analysis (LTEA) Assay for UDP glucuronosyltransferase (UGT1A1) using HepaRG (AID 2283538). The settings on record: mRNA level, 48 h; actives raise or lower the signal. An outline of the steps: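 HepaRG cells, 0.5% DMSO vehicle, 48 h exposure in serum-free induction medium to 8-point half-log series topping at 100 uM, in duplicate. UGT1A1 mRNA by Fluidigm qRT-PCR, normalized to ACTB/GAPDH/POLR2A; bidirectional fit versus DMSO.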

Read-out in test [8]: X-box binding protein 1 (XBP1), XBP1 (gene 7494)
The experiment in a line: LTEA_HepaRG_XBP1: Life Technologies and Expression Analysis (LTEA) Assay for X-box binding protein 1 (XBP1) using HepaRG (AID 2283540). The settings on record: mRNA level, 48 h; actives raise or lower the signal. Summed up: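 Differentiated human HepaRG cells in serum-free induction medium were exposed in duplicate for 48 h to eight half-log concentrations up to 100 uM in 0.5% DMSO. XBP1 mRNA was quantified by qRT-PCR, normalised to ACTB, GAPDH and POLR2A, with bidirectional fitting against DMSO.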

Test [9] in a line: LTEA_HepaRG_LDH_cytotoxicity: Cytotoxicity Assessment in the Life Technologies and Expression Analysis (LTEA) Assay (AID 2283563; active = hit-call score of the fitted dose curve at least 0.9, where 1 is the maximum). Summed up:
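Differentiated human HepaRG cells, plated 48 h beforehand, were switched to serum-free induction medium and exposed for 48 h to eight half-log concentrations (top 100 uM) in 0.5% DMSO. LDH was measured in spent medium; activity was fitted relative to DMSO vehicle.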

Read-out in test [10]: Cellular tumor antigen p53 (Homo sapiens) (UniProt P04637)
As to the kind of experiment: LTEA_HepaRG_TP53: Life Technologies and Expression Analysis (LTEA) Assay for Tumor Protein P53 (TP53) using HepaRG (AID 2283537). The settings on record: mRNA level, 48 h; actives raise or lower the signal. Summed up:
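Read-out is TP53 transcript level by microfluidic qRT-PCR, normalised to three housekeeping genes and fitted bidirectionally against DMSO. Human HepaRG cells received compounds for 48 h, highest concentration 100 uM.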

Test [11] in a line: TOX21_p53_BLA_p3_viability: Viability Assessment in the Tox21 HCT-116 p53 Agonism Beta-lactamase Assay, Phase 3 (AID 2283593; active = hit-call score of the fitted dose curve at least 0.9, where 1 is the maximum;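 note: cells exposed to compound for 16 h before reading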). An outline of the steps:
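HCT116 cells, 4000/well, dosed 5 h after plating by pin transfer (217-fold dilution from DMSO stock) and incubated 16 h at 37C, 5% CO2. Viability read as ATP luminescence with CellTiter-Glo after 30 min at room temperature.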

Test [12] addresses Cellular tumor antigen p53 (Homo sapiens) (UniProt P04637). As to the kind of experiment: TOX21_p53_BLA_p3_ratio: Tox21 HCT-116 p53 Agonism Beta-lactamase Assay, Ratio, Phase 3 (AID 2283596; active = hit-call score of the fitted dose curve at least 0.9, where 1 is the maximum). An outline of the steps:
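HCT116 p53-bla cells (4000/well) given compound in DMSO (217-fold dilution) after 5 h, incubated 16 h at 37C. CCF4-AM substrate 2 h at room temperature; 460/530 nm emission ratio, gain fitted against DMSO.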

A short description of test [13]: TOX21_p53_BLA_p4_viability: Viability Assessment in the Tox21 HCT-116 p53 Agonism Beta-lactamase Assay, Phase 4 (AID 2283597; active = hit-call score of the fitted dose curve at least 0.9, where 1 is the maximum;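 note: hits lower the luminescence signal meaning cytotoxicity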). Summed up:
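HCT116 p53-bla cells (4000/well) rested 5 h at 37C, then received compounds in DMSO (217-fold dilution) for 16 h at 37C, 5% CO2. CellTiter-Glo was added after the CCF4-AM read, and luminescence was read after 30 min at room temperature.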

The target of test [14] is Cellular tumor antigen p53 (Homo sapiens) (UniProt P04637). The experiment in a line: TOX21_p53_BLA_p5_ratio: Tox21 HCT-116 p53 Agonism Beta-lactamase Assay, Ratio, Phase 5 (AID 2283599; active = hit-call score of the fitted dose curve at least 0.9, where 1 is the maximum). An outline of the steps:
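HCT-116 p53-bla cells (4000/well) plated 5 h, dosed with compound (217-fold DMSO dilution) for 16 h at 37 C; CCF4-AM substrate 2 h at room temperature. Activity is the 460/530 nm emission ratio (405 nm excitation), fitted in gain-of-signal direction versus DMSO.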

The target is the same in test [15]. The experiment in a line: TOX21_p53_BLA_p4_ratio: Tox21 HCT-116 p53 Agonism Beta-lactamase Assay, Ratio, Phase 4 (AID 2283601; active = hit-call score of the fitted dose curve at least 0.9, where 1 is the maximum). An outline of the steps:
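HCT-116 p53 beta-lactamase reporter cells (4000/well) preincubated 5 h, then compound (217-fold dilution of DMSO stock) for 16 h at 37C. CCF4-AM substrate added 2 h at room temperature; 460/530 nm emission ratio fitted upward versus DMSO.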

Test [16] shares this target. As to the kind of experiment: TOX21_p53_BLA_p2_ratio: Tox21 HCT-116 p53 Agonism Beta-lactamase Assay, Ratio, Phase 2 (AID 2283592; active = hit-call score of the fitted dose curve at least 0.9, where 1 is the maximum). An outline of the steps: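 HCT116 cells carrying a p53-responsive beta-lactamase reporter were plated, incubated 5 h at 37C, then dosed with compounds in DMSO (217-fold dilution) for 16 h. CCF4-AM substrate was added for 2 h at room temperature; the 460/530 nm emission ratio gave gain-of-signal activity relative to DMSO.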

Test [17] is described as follows: TOX21_p53_BLA_p5_viability: Viability Assessment in the Tox21 HCT-116 p53 Agonism Beta-lactamase Assay, Phase 5 (AID 2283600; active = hit-call score of the fitted dose curve at least 0.9, where 1 is the maximum). An outline of the steps: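 Cells were plated at 4000/well, rested 5 h at 37C, then given compounds in DMSO (217-fold dilution) for 16 h at 37C, 5% CO2. Following the CCF4-AM beta-lactamase read, CellTiter-Glo was added and luminescence was read after 30 min at room temperature.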

Records with an inconclusive call do not appear. Activity calls are given as the source filed them. Rule for the calls, unless noted: active = hit-call score of the fitted dose curve at least 0.9, where 1 is the maximum; inactive = score below 0.9.

Sequence of Cellular tumor antigen p53 (Homo sapiens) (P04637 whole entry, looked up): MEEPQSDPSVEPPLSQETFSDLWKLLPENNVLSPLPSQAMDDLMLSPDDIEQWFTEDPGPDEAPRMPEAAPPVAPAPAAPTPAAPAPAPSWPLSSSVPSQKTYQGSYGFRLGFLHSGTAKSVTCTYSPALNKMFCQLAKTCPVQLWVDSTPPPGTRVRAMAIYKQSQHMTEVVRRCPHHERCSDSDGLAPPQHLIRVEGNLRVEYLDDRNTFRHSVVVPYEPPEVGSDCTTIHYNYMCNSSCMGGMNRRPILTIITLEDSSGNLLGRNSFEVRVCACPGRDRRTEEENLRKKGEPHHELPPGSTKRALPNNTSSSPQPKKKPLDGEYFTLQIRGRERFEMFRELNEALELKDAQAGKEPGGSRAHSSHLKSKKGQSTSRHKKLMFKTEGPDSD

Regarding `Clc1ccccc1-c1nnc(-c2ccccc2Cl)nn1`, the outcome in [1] is “inactive”; in test [2], “inactive”; in test [3], “inactive”; in test [4], “inactive”; with TIMP1, TIMP1 (gene 7076) it was “inactive”; in test [5], “inactive”. Further, the call in test [8] and in test [9] was inactive. In addition, the AC50 (as a rule, the midpoint of the concentration-response curve, whichever way the signal moves) in test [6] is 50 µM (active); in [7] it was 10.7 µM (active).

`CCN(CC)C(=O)SCc1ccc(Cl)cc1`: the outcome in test [1] is “inactive”; in test [2], “inactive”; in test [3] it was “inactive”; in test [4], “inactive”; with TIMP1, TIMP1 (gene 7076), “inactive”; in [5] it was “inactive”. For the same molecule, the outcome in [6], in test [10], in [7], in test [8], in test [9] and in test [11] was inactive. Also, the result in test [12], in [13], in test [14] and in [15] was inactive.

Regarding `Cc1[nH]c(=O)n(C(C)(C)C)c(=O)c1Cl`, the outcome in test [1] is “inactive”; in [2] it was “inactive”; in test [3], “inactive”; in [4] it was “inactive”; with TIMP1, TIMP1 (gene 7076) it was “inactive”; in test [5], “inactive”. Besides, the outcome in test [8] and in test [9] was inactive. Also, the AC50 in [6] was 50 µM (active); in test [7] it was 31 µM (active).

In the case of `O=C(NC(=O)c1c(F)cccc1F)Nc1ccc(OC(F)(F)C(F)OC(F)(F)F)c(Cl)c1` (stereo not given), the outcome is “inactive” in [1]; “inactive” in [2]; “inactive” in [3]; “inactive” in test [4]; “inactive” with TIMP1, TIMP1 (gene 7076); “inactive” in [5]. Also, the molecule was called inactive in test [7], in test [8] and in test [9]. The AC50 in test [6] is 6.25 µM (active).

As to `CNC(=O)Oc1ccccc1OC(C)C`, the outcome was “inactive” in test [1]; “inactive” in test [2]; “inactive” in test [3]; “inactive” in test [4]; “inactive” with TIMP1, TIMP1 (gene 7076); “inactive” in test [5]. The molecule was called inactive in test [6], in [10], in test [8], in [9], in test [16] and in test [12]. The outcome in test [14], in test [17] and in test [15] was inactive. In addition, the half-maximal activity concentration (AC50) in [7] was 0.633 µM (active).

With `CNC(=O)/C=C(\C)OP(=O)(OC)OC`, the outcome in test [1] is “inactive”; in [2] it was “inactive”; in [3] it was “inactive”; in [4] it was “inactive”; with TIMP1, TIMP1 (gene 7076) it was “inactive”; in [5], “inactive”. The outcome in [6], in test [7], in test [8] and in test [9] was inactive.

As to `CNC(=O)Oc1cccc(N=CN(C)C)c1`, the outcome in test [1] was “inactive”; in test [2], “inactive”; in test [3] it was “inactive”; in test [4], “inactive”; with TIMP1, TIMP1 (gene 7076) it was “inactive”; in test [5] it was “inactive”. Moreover, the molecule was classed as inactive in test [6], in [10], in [7], in [8], in [13] and in test [14]. Besides, in [15], the result was inactive.
